The full data set covers some 8,800 targets. This sample favours those with a hit. About 0.5% of all pairs of compound and target were hits.
What follows are targets tested with COc1cc2nc(-c3cc(F)ccc3O)nc(N[C@@H]3CNC[C@H]3C(C)(C)O)c2cc1OC (assay: log2 fold change, soluble protein after heating vs DMSO (PISA); higher = thermal stabilisation; K562 lysate, 10 uM; active = over 0.2 and 3.5 SD of the protein, either way, in both replicates (recomputed)).
Outline: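 K562 pellets were dounce-homogenised in PBS pH 7.4 containing 1 mM MgCl2, and the crude extract, at 1 mg/mL protein, was exposed to 10 μM compound for 30 min. Aliquots were heated for 3 min across 48°C-58°C, pooled, brought to 0.5% NP-40 at 4°C and spun at 21,000xg for 90 min, with the supernatant taken as soluble protein. TMTpro 16plex LC-MS/MS with equalised channel sums quantified that protein. Values are log-two fold changes in thermal stability relative to solvent controls, taken from duplicates.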

UniProt P21817, sequence (P21817 whole entry, looked up): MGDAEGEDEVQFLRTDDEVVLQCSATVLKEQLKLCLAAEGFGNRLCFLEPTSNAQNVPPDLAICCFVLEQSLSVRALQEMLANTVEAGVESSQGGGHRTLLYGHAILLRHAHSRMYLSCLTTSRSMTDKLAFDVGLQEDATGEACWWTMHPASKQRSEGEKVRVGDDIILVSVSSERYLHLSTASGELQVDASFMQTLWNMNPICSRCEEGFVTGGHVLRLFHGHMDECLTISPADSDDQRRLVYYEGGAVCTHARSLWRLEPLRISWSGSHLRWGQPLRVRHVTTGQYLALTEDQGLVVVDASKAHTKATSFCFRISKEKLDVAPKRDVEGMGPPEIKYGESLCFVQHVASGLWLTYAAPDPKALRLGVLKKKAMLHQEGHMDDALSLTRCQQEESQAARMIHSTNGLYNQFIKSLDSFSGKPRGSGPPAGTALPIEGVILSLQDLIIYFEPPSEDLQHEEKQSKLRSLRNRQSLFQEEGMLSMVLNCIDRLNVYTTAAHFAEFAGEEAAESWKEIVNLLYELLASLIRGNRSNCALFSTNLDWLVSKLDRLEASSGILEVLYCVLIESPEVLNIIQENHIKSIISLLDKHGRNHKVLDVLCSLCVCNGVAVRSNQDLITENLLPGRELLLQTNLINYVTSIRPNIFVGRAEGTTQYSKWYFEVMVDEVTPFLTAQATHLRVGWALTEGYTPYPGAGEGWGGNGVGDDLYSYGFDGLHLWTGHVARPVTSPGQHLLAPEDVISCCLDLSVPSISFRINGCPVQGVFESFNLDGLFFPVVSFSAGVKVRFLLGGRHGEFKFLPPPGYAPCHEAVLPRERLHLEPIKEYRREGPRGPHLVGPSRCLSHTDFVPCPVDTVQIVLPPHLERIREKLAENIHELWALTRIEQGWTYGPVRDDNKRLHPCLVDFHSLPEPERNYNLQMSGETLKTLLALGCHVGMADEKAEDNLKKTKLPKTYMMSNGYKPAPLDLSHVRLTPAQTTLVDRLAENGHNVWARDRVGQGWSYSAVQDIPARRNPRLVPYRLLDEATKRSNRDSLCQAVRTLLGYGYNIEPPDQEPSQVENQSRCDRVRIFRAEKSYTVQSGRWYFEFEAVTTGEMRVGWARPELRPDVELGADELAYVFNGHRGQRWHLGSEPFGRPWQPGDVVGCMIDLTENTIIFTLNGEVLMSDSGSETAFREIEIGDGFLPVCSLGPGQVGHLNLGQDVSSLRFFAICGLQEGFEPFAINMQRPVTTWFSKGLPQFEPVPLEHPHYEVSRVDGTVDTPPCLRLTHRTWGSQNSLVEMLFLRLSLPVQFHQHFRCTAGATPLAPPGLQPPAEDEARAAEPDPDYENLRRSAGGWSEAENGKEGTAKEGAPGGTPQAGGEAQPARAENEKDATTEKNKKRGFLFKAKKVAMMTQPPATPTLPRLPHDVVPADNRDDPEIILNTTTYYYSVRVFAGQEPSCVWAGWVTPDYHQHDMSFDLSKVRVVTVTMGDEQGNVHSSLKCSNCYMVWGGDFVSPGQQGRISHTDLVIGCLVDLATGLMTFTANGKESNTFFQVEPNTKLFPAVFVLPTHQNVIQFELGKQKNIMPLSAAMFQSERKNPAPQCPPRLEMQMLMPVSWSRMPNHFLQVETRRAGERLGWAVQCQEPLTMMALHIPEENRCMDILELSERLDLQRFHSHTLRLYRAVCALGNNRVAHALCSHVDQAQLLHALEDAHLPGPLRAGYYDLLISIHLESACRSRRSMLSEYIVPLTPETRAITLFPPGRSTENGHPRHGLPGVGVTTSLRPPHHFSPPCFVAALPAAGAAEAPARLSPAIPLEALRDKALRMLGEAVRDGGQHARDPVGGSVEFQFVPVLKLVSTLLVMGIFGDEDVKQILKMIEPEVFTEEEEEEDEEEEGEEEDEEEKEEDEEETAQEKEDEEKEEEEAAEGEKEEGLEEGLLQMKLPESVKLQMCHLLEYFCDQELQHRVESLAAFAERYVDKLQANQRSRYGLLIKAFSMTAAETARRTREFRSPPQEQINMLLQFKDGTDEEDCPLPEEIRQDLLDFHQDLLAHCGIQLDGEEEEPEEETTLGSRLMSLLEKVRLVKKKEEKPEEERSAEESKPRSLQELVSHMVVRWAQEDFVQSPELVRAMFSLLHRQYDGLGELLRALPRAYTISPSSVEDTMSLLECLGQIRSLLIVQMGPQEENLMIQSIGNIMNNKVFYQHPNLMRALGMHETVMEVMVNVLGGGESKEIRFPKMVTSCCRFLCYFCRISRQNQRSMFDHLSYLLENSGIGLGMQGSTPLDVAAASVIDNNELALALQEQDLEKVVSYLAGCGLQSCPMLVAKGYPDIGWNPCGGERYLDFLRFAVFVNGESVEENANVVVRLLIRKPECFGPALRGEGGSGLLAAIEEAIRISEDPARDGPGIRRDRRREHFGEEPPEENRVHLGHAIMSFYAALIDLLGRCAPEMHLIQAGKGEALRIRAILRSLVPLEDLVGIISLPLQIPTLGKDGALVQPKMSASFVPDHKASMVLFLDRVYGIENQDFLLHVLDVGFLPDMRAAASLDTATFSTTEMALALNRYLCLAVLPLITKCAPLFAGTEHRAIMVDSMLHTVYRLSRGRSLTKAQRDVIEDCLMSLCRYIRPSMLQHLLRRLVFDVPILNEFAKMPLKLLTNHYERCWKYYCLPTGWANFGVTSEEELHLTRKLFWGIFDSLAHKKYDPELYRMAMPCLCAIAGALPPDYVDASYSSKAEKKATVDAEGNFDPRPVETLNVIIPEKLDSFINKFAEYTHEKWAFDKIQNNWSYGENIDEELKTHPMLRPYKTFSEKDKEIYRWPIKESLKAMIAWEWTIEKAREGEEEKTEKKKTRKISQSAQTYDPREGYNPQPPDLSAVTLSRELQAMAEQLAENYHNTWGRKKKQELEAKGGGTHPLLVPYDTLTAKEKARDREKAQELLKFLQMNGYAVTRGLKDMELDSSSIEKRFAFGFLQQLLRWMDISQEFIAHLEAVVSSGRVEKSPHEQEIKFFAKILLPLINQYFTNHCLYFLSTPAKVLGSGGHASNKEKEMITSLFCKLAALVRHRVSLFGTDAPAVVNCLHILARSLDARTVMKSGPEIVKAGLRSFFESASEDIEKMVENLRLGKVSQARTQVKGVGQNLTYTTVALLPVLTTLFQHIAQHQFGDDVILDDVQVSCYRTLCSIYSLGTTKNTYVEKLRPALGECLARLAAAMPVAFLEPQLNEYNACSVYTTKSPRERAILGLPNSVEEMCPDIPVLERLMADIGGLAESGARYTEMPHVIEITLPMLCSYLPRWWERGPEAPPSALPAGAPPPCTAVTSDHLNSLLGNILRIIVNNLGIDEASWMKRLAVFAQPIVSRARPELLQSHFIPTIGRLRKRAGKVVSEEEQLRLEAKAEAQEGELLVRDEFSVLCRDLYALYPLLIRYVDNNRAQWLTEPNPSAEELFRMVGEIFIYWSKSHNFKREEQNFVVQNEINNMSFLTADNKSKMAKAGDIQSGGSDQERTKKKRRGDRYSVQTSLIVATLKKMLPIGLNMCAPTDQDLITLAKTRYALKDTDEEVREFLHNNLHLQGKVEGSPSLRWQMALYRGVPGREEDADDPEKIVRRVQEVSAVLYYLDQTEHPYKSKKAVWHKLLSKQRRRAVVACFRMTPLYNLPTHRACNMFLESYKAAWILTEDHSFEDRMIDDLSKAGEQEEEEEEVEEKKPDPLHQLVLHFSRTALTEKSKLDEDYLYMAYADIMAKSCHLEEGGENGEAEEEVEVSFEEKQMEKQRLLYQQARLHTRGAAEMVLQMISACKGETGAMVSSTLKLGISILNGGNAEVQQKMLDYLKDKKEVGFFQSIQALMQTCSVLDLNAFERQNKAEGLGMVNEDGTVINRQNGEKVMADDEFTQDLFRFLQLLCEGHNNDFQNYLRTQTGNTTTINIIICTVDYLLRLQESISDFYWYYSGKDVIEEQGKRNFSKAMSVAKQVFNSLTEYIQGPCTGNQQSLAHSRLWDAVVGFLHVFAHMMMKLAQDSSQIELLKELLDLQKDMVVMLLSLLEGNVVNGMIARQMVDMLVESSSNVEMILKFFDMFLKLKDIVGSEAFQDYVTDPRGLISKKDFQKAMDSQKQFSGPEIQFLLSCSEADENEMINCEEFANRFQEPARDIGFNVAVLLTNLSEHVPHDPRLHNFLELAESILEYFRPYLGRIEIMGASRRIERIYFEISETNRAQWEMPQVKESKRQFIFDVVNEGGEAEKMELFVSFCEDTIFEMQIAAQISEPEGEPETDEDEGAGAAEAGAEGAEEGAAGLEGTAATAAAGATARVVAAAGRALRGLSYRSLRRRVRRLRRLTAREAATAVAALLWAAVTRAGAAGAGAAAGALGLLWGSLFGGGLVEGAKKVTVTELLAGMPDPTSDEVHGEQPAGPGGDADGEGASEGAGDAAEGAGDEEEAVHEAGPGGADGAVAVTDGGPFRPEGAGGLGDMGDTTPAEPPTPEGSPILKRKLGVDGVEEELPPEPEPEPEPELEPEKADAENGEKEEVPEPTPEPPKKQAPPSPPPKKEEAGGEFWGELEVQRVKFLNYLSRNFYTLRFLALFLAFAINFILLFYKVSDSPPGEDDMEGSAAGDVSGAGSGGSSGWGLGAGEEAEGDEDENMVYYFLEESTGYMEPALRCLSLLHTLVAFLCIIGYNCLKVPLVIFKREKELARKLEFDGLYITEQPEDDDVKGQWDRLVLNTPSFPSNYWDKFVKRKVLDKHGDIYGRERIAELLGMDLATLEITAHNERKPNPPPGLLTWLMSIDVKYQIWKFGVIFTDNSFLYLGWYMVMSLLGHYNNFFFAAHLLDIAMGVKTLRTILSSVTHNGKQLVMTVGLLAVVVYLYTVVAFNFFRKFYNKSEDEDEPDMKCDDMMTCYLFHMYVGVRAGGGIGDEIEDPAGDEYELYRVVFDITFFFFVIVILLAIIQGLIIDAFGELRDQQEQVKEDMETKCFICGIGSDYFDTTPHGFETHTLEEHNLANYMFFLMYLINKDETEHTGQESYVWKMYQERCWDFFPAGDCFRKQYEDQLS
UniProt Q9Y6D0, sequence (Q9Y6D0 whole entry, looked up): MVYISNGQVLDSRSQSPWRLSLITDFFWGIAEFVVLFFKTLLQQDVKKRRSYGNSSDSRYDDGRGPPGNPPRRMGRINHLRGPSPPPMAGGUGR

log2 fold change, inactive:
RXRA (UniProt P19793) 0.018
SATB2 (UniProt Q9UPW6) -0.008
RNF17 (UniProt Q9BXT8) -0.057
QSER1, A0A3B3IRW6 -0.004
RPS6KA5 (UniProt O75582) 0.104
RHOU (UniProt Q7L0Q8) 0.024
S100A6 (UniProt P06703) -0.038
SELENOK (UniProt Q9Y6D0) -0.025
RNF170 (UniProt Q96K19) 0.07
RYR1 (UniProt P21817) 0.02
SCNM1 (UniProt Q9BWG6) 0.15
ROBO2 isoform 3 (UniProt Q9HCK4) 0.009
RAD54L (UniProt Q92698) -0.041
RNPC3 (UniProt Q96LT9) 0.056
RNASEH2B, A0A1B0GUE7 0.039
RDH11 (UniProt Q8TC12) 0.082
RBM45 (UniProt Q8IUH3) 0.055
